Results filed as inconclusive are left out. Entries that show only a call come without a potency. Active and inactive are the calls of the source. The call rests on the fitted dose curve; in most records, active means well fitted activation curve with a large enough effect; inconclusive means small, poorly fitted or top-dose-only effect; inactive means flat fitted curve, though single readings scatter.

A short description of this experiment: qHTS for Inhibitors of Cell Surface uPA Generation: FP59 Counterscreen for Cherry-picked Compounds. As to conditions: FP59 anthrax toxin cytotoxicity counterscreen, cells; series mostly up to 115 µM.
`CCOCCOc1cc(NCc2ccccc2)c2ncn(C(C)C)c2c1`: the Potency entry was “inactive”.
Consider `O=C(NCc1ccc2c(c1)OCO2)c1ccccn1`, for which the Potency entry is “inactive”.
Take `O=C(NC1CCCC1)c1nc2c(nnn2Cc2ccccc2Cl)c(=O)[nH]1`: the Potency result is “inactive”.
Turning to `O=C(O)CCc1nn2c3ccccc3n(CC(=O)O)c2nc1=O`, the Potency entry is “inactive”.
In the case of `CCOc1cc(C(=O)OCC(=O)c2cc(C)n(CC3CCCO3)c2C)ccc1OCC(=O)N1CCOCC1` (stereo unspecified), the Potency result was “inactive”.
Take `Cc1c(NC(=O)C(C)OC(=O)CCC2CCCC2)c(=O)n(-c2ccccc2)n1C` (stereo unspecified): the Potency entry is “inactive”.
With `COC(=O)CNC(=O)COC(=O)/C=C/c1ccccc1[N+](=O)[O-]`, the Potency result was “inactive”.
Regarding `O=C(Nc1ccnn1C1CCN(CCCC2CCCC2)CC1)c1ccccc1`, the Potency result is “inactive”.
On to `CC(C)C[C@H]1CN([C@@H](CC(C)C)CN2CCCC2CN2C(=S)NC[C@@H]2Cc2ccc(O)cc2)C(=S)N1CC1CCCCC1` (stereo partly specified), for which the Potency result was “inactive”.
Turning to `CCOCCCn1c(SCC(=O)Nc2cc(OC)ccc2OC)nc2ccccc2c1=O`, the Potency result was “inactive”.
Take `Nc1ccc(S(=O)(=O)c2ccccc2)nc1`: the Potency result is “inactive”.
As to `Cc1[nH]c2ccccc2c1C(=O)COC(=O)c1cccc(S(=O)(=O)N2CCCCC2)c1`, the Potency result is “inactive”.
The entry for `CCOc1ccc(-n2cnc3scc(-c4ccc(OC)c(OC)c4)c3c2=O)cc1` is “inactive”; for `CC1CN(C(=O)CCC(=O)NCc2ccccc2)c2ccccc2S1` (stereo unspecified) it is “inactive”.
The same measure for `CC(=O)NCCc1cnc[nH]1`: “inactive”.
Regarding `O=C(c1ccco1)N1CCN(c2ncccn2)CC1`, the Potency result is “inactive”.
The same measure for `COc1ccc2cc(CCNC(=O)c3ccc4c(c3)OCO4)c(=O)[nH]c2c1`: “inactive”.
Consider `C[C@@H](CSc1ccccc1)CN1CC[C@H](O)CCC1=O`, for which the Potency entry is “inactive”.
On to `S=C(Nc1ccccc1Oc1ccccc1)NC1CCCC1`, for which the Potency entry is “inactive”.
With `O=C(Cc1ccccc1)Nc1ccc(NC(=O)c2ccccc2)c(Cl)c1`, the Potency result is “inactive”.
Regarding `CC1CCC(NC(=O)c2nn(C)c3c2CS(=O)(=O)c2ccccc2-3)CC1` (stereo unspecified), the Potency result was “inactive”.

For the origin of these results see PubChem BioAssay AID720517 (National Center for Advancing Translational Sciences (NCATS), 2013).
